# Assay results as given in PubChem BioAssay (NCATS).
# Records with an inconclusive call do not appear. Unmarked numbers belong to inactive results. The source made the active and inactive calls. The call rests on the fitted dose curve; in most records, active means well fitted cell-killing curve with a large enough effect; inconclusive means small, poorly fitted or top-dose-only effect, or effect the other way; inactive means no such curve, though single readings can be large or run the other way.
# Assays:
# [1] = Quantitative High-Throughput drug screen in 47 multiple myeloma cell lines against the NCATS MIPE library collection: MM1S_ATCC cell viability assay (AID 1918980); further: potency means the concentration at half of the fitted maximal effect; nearly all actives have a fitted effect of over 45% in size
# In short: (§1)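 MIPE 4.0 approved/investigational drugs; 500 cells/well; 48 h 37 °C humidified 5% CO2; CTG luminescence readout; DMSO = 100%, media = 0% viability.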
# [2] = Quantitative High-Throughput drug screen in 47 multiple myeloma cell lines against the NCATS MIPE library collection: MM1R_ATCC cell viability assay (AID 1918981); further: nearly all actives have a fitted effect of over 35% in size; further: potency means the concentration at half of the fitted maximal effect
# In short: as §1
# [3] = Quantitative High-Throughput drug screen in 47 multiple myeloma cell lines against the NCATS MIPE library collection: KMS34_JCRB cell viability assay (AID 1918985); further: nearly all actives have a fitted effect of over 40% in size
# In short: as §1
# [4] = Quantitative High-Throughput drug screen in 47 multiple myeloma cell lines against the NCATS MIPE library collection: OCIMY7_PLB cell viability assay (AID 1918987); further: nearly all actives have a fitted effect of over 65% in size; further: potency means the concentration at half of the fitted maximal effect
# In short: as §1
# [5] = Quantitative High-Throughput drug screen in 47 multiple myeloma cell lines against the NCATS MIPE library collection: OPM1_PLB cell viability assay (AID 1918989); further: nearly all actives have a fitted effect of over 40% in size; further: potency means the concentration at half of the fitted maximal effect
# In short: as §1
# [6] = Quantitative High-Throughput drug screen in 47 multiple myeloma cell lines against the NCATS MIPE library collection: SKMM1_PLB cell viability assay (AID 1919863); conditions: SKMM1 myeloma viability, CellTiter-Glo ATP, 48 h; viability: stronger effect = lower value; further: nearly all actives have a fitted effect of over 35% in size; further: potency means the concentration at half of the fitted maximal effect; on viability: series mostly up to about 46 µM
# In short: as §1
# [7] = Quantitative High-Throughput drug screen in 47 multiple myeloma cell lines against the NCATS MIPE library collection: U266_ATCC cell viability assay (AID 1919864); further: nearly all actives have a fitted effect of over 35% in size; further: potency means the concentration at half of the fitted maximal effect
# In short: as §1
# [8] = Quantitative High-Throughput drug screen in 47 multiple myeloma cell lines against the NCATS MIPE library collection: XG1_PLB cell viability assay (AID 1919866); further: nearly all actives have a fitted effect of over 35% in size; further: potency means the concentration at half of the fitted maximal effect
# In short: as §1
# [9] = Quantitative High-Throughput drug screen in 47 multiple myeloma cell lines against the NCATS MIPE library collection: PE2_PLB cell viability assay (AID 1919869); further: nearly all actives have a fitted effect of over 35% in size; further: potency means the concentration at half of the fitted maximal effect
# In short: as §1
# [10] = Quantitative High-Throughput drug screen in 47 multiple myeloma cell lines against the NCATS MIPE library collection: PCM6_Riken cell viability assay (AID 1919870); further: nearly all actives have a fitted effect of over 30% in size; further: potency means the concentration at half of the fitted maximal effect
# In short: as §1
# [11] = Quantitative High-Throughput drug screen in 47 multiple myeloma cell lines against the NCATS MIPE library collection: RPMI8226_ATCC cell viability assay (AID 1919871); further: nearly all actives have a fitted effect of over 30% in size; further: potency means the concentration at half of the fitted maximal effect
# In short: as §1
# [12] = Quantitative High-Throughput drug screen in 47 multiple myeloma cell lines against the NCATS MIPE library collection: OPM2_DSMZ cell viability assay (AID 1919872); further: nearly all actives have a fitted effect of over 30% in size; further: potency means the concentration at half of the fitted maximal effect
# In short: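 We plated 500 myeloma cells per well, pinned in MIPE 4.0 compounds, and incubated for 48 hours at 37C. ATP was then quantified with CellTiter-Glo, with DMSO and media-only wells defining 100% and 0%.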
# [13] = Quantitative High-Throughput drug screen in 47 multiple myeloma cell lines against the NCATS MIPE library collection: KMS28PE_JCRB cell viability assay (AID 1918983); further: nearly all actives have a fitted effect of over 35% in size; further: potency means the concentration at half of the fitted maximal effect
# In short: as §1
# [14] = Quantitative High-Throughput drug screen in 47 multiple myeloma cell lines against the NCATS MIPE library collection: XG6_PLB cell viability assay (AID 1919865); further: nearly all actives have a fitted effect of over 40% in size; further: potency means the concentration at half of the fitted maximal effect
# In short: as §1
# [15] = Quantitative High-Throughput drug screen in 47 multiple myeloma cell lines against the NCATS MIPE library collection: LP1_DSMZ cell viability assay (AID 1918982); further: nearly all actives have a fitted effect of over 35% in size
# In short: as §1
# [16] = Quantitative High-Throughput drug screen in 47 multiple myeloma cell lines against the NCATS MIPE library collection: VP6_DJ cell viability assay (AID 1919867); further: nearly all actives have a fitted effect of over 40% in size; further: potency means the concentration at half of the fitted maximal effect
# In short: as §1
# [17] = Quantitative High-Throughput drug screen in 47 multiple myeloma cell lines against the NCATS MIPE library collection: UTMC2_PLB cell viability assay (AID 1919868); further: nearly all actives have a fitted effect of over 55% in size; further: potency means the concentration at half of the fitted maximal effect
# In short: as §1
# [18] = Quantitative High-Throughput drug screen in 47 multiple myeloma cell lines against the NCATS MIPE library collection: OCIMY1_PLB cell viability assay (AID 1918979)
# In short: as §1
# [19] = Quantitative High-Throughput drug screen in 47 multiple myeloma cell lines against the NCATS MIPE library collection: OCIMY5_PLB cell viability assay (AID 1918988); further: potency means the concentration at half of the fitted maximal effect; nearly all actives have a fitted effect of over 65% in size
# In short: as §1
smiles,measurement,setting,value
Cc1cn([C@H]2C[C@H](N=[N+]=[N-])[C@@H](CO)O2)c(=O)[nH]c1=O,Potency,[1],3.32 µM (active)
same,Potency,[2],inactive
same,Potency,[3],inactive
same,Potency,[4],16.6 µM (active)
same,Potency,[5],29.6 µM (active)
same,viability,[6],139%
same,Potency,[7],16.6 µM (active)
same,Potency,[8],16.6 µM (active)
same,Potency,[9],20.9 µM (active)
same,Potency,[10],14.8 µM (active)
same,Potency,[11],inactive
same,Potency,[12],inactive
Fc1ccc([C@@H]2CCNC[C@H]2COc2ccc3c(c2)OCO3)cc1,Potency,[2],18.7 µM (active)
same,Potency,[13],20.9 µM (active)
same,Potency,[4],inactive
same,Potency,[8],inactive
same,Potency,[10],inactive
same,Potency,[12],18.7 µM (active)
Nc1ccn([C@H]2CC[C@@H](CO)O2)c(=O)n1,Potency,[13],inactive
same,Potency,[4],13.2 µM (active)
same,viability,[6],109%
same,Potency,[7],inactive
same,Potency,[14],10.5 µM (active)
same,Potency,[9],inactive
same,Potency,[12],inactive
CN(C)CCOC(c1ccccc1)c1ccccc1,Potency,[1],10.5 µM (active)
same,Potency,[2],inactive
same,Potency,[15],inactive
same,Potency,[13],inactive
same,Potency,[3],inactive
same,Potency,[4],18.7 µM (active)
same,viability,[6],119%
same,Potency,[8],7.43 µM (active)
same,Potency,[16],6.62 µM (active)
same,Potency,[17],10.5 µM (active)
same,Potency,[9],7.43 µM (active)
same,Potency,[10],8.33 µM (active)
same,Potency,[11],inactive
same,Potency,[12],inactive
O=C(c1ccc(OCCN2CCCCC2)cc1)c1c(-c2ccc(O)cc2)sc2cc(O)ccc12,Potency,[18],inactive
same,Potency,[19],18.7 µM (active)
same,Potency,[5],5.9 µM (active)
same,Potency,[6],26.4 µM (active)
same,Potency,[14],20.9 µM (active)
same,Potency,[16],16.6 µM (active)
same,Potency,[10],18.7 µM (active)
same,Potency,[11],14.8 µM (active)
CN(C)C(=O)C(CCN1CCC(O)(c2ccc(Cl)cc2)CC1)(c1ccccc1)c1ccccc1,Potency,[1],20.9 µM (active)
same,Potency,[2],20.9 µM (active)
same,Potency,[13],14.8 µM (active)
same,Potency,[4],20.9 µM (active)
same,Potency,[5],23.5 µM (active)
same,Potency,[6],23.5 µM (active)
same,Potency,[7],18.7 µM (active)
same,Potency,[14],20.9 µM (active)
same,Potency,[8],18.7 µM (active)
same,Potency,[16],20.9 µM (active)
same,Potency,[17],18.7 µM (active)
same,Potency,[9],26.4 µM (active)
same,Potency,[10],20.9 µM (active)
same,Potency,[11],20.9 µM (active)
same,Potency,[12],18.7 µM (active)
CC(C)NCC(O)c1ccc(O)c(O)c1 (configuration not stated),Potency,[1],0.166 µM (active)
same,Potency,[2],4.18 µM (active)
same,Potency,[5],4.18 µM (active)
same,Potency,[6],16.6 µM (active)
same,Potency,[7],16.6 µM (active)
same,Potency,[14],0.743 µM (active)
same,Potency,[8],1.87 µM (active)
same,Potency,[16],0.0332 µM (active)
same,Potency,[9],1.48 µM (active)
same,Potency,[10],1.18 µM (active)
same,Potency,[12],inactive
COc1cc2c(c(OC)c1OC)-c1ccc(OC)c(=O)cc1[C@@H](NC(C)=O)CC2,Potency,[15],inactive
same,Potency,[5],inactive
same,Potency,[14],inactive
same,Potency,[8],inactive
same,Potency,[16],inactive
same,Potency,[17],inactive
same,Potency,[9],inactive
same,Potency,[10],inactive
same,Potency,[12],inactive
CCCNCC(O)COc1ccccc1C(=O)CCc1ccccc1 (configuration not stated),Potency,[2],inactive
same,Potency,[13],inactive
same,Potency,[3],inactive
same,Potency,[7],inactive
same,Potency,[14],inactive
same,Potency,[9],inactive
same,Potency,[10],inactive
same,Potency,[12],inactive
O=c1c(-c2ccc(O)cc2)coc2cc(O)cc(O)c12,Potency,[18],inactive
same,Potency,[5],inactive
same,Potency,[16],5.9 µM (active)
same,Potency,[9],inactive
same,Potency,[10],7.43 µM (active)
same,Potency,[11],20.9 µM (active)
same,Potency,[12],inactive
CCOC(=O)C(C)(C)Oc1ccc(Cl)cc1,Potency,[18],inactive
same,Potency,[15],inactive
same,Potency,[13],inactive
same,Potency,[5],inactive
same,viability,[6],104%
same,Potency,[7],inactive
same,Potency,[9],inactive
same,Potency,[10],inactive
same,Potency,[11],inactive
same,Potency,[12],inactive
